Assay outcomes: PubChem, several laboratories
A selection: hits, their analogues and other compounds. The true share with any hit is near 1.3%.
BJeLR lethal = kills HRASV12-expressing BJeLR cells; BJeLR (HRASV12) viability, CellTiter-Glo ATP luminescence, 48 h; inhibition, % (concentration not given with the values); hit rate 0.17% among 300,000; in the data active means inhibition above about 50%; inconclusive means no clear call, values can overlap the other calls
3CLpro inhibitor = SARS-CoV 3CLpro protease inhibition; P0C6X7; recombinant SARS-CoV 3CLpro, quenched FRET peptide cleavage; inhibition, % at 6 µM; hit rate 0.14% among 290,000; in the data active means inhibition above about 12%
PfHsp40 yeast = restores yeast growth despite PfHsp40 toxicity | hit rate 0.68% among 340,000 | growth rescue, % at 12.5 µM | S. cerevisiae expressing PfHsp40, growth rescue, ATP luminescence; in the data active means growth rescue above about 28%, passing the limit was not always enough; inconclusive means no clear call, values can overlap the other calls;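 further: yeast W303a lacking pdr1 and pdr3 grown in galactose medium; growth measured after three days at 30 °C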
RN4220 kill = S. aureus RN4220 growth inhibition | OD600, 16 h | inhibition, % (no concentration beside the values) | hit rate 0.33% among 330,000 | AID 1259311; in the data active means inhibition above about 85%
Sa ugtP lethal = growth inhibition of S. aureus ugtP deletion strain. S. aureus RN4220 ugtP deletion, OD600 growth, 16 h. growth inhibition, % (no concentration beside the values). hit rate 0.54% among 330,000. AID 1259309; in the data active means growth inhibition above about 68%
A number is an active result; . = inactive; ? = inconclusive; / = not tested or not shown.

SMILES | BJeLR lethal | 3CLpro inhibitor | PfHsp40 yeast | RN4220 kill | Sa ugtP lethal
Cc1cccc(Cc2cnc(N3C(=N)SC(c4ccccc4)C3=O)s2)c1 (stereo unspecified) | . | . | . | . | .
CCOc1cccc(CNCCO)c1OCc1ccc(Cl)cc1Cl | . | . | . | . | .
O=C(NNc1c2ccccc2nc2ccccc12)c1cccc(O)c1 | . | . | . | . | .
CCC1CCCCN1CCCNC(=O)c1cn(C)c2ccc(S(=O)(=O)N(C)C3CCCCC3)cc2c1=O (stereo unspecified) | . | . | 38 | . | .
O=C1OCCN1N=Cc1ccc([N+](=O)[O-])o1 | / | / | / | 100.4 | 100.2
Cc1ccc(N=Cc2cc(Cc3ccccc3Cl)cc([N+](=O)[O-])c2O)c(O)c1 | . | . | 83 | . | .
Cc1nnc(SCC2=C(C(=O)O)N3C(=O)C(NC(=O)Cn4nc(C(F)F)c(Cl)c4C)C3SC2)s1 (stereo unspecified) | . | . | . | 100 | 100
O=C(O)c1cc(N2N=C(C(F)(F)F)/C(=C/C=C/c3ccco3)C2=O)ccc1Cl | / | . | 112.3 | . | .
CN(C)c1ccc(C=c2c3cc([N+](=O)[O-])ccc3n3c2cc(-c2ccccc2)[n+]3C)cc1 | / | / | . | / | /
N=C1SCC(=O)N1c1ncc(Cc2ccccc2Cl)s1 | . | . | . | 93 | .
c1ccc(-c2csc(Nc3cccnc3)n2)nc1 | . | . | . | . | .
C(=NN(c1ccccc1)c1ccccc1)c1ccc2c(c1)OCO2 | / | / | / | . | 95
O=[N+]([O-])c1cc(C(F)(F)F)cc([N+](=O)[O-])c1NCCNC(=S)Nc1ccc(Cl)c(Cl)c1 | . | . | . | 99 | 100
Cc1ccnc(N2CCC(C(=O)NCc3ccccc3F)CC2)n1 | . | . | . | . | .
C/C(=N\Nc1ncc(Cl)cc1Cl)c1ccccn1 | 67 | . | . | / | /
Cc1ccc2c(c1)C1(OCCCO1)C(=O)N2CC#N | . | . | . | . | .
Cc1ccc(NC(=O)C(OC(=O)c2ccc(NC(N)=O)cc2)c2ccccc2)cc1Cl (stereo unspecified) | . | . | . | 101 | 100
O=C(CSc1nnc(SCc2ccc(Cl)cc2)s1)N/N=C/c1ccc(C(=O)O)cc1 | . | . | . | / | /
Cc1ccc2nc(N3C(=O)C(O)=C(C(=O)c4ccc(C)o4)C3c3ccc(O)cc3)sc2c1 (stereo unspecified) | / | / | . | . | 87.3
CN(C)/C=C1\C(=O)N(c2ccc([N+](=O)[O-])cc2)N=C1c1ccccc1 | . | . | . | . | .
Cc1ccc(NC(=O)c2ccc(C)cc2)cc1 | . | / | . | . | .
COCC1COS(=O)(=O)NC1(C)C (stereo unspecified) | . | . | . | . | .
CCOc1ccc(-c2[nH]ncc2Oc2cccc(OC)c2)c(O)c1 | . | . | 336.5 | . | .
O=C(CCc1ccccc1)N=C1SC2CS(=O)(=O)CC2N1Cc1ccc(F)cc1 (stereo unspecified) | . | . | . | . | .
O=C(NC(=S)Nc1ccc(F)cc1)C1CCCCC1 | . | . | . | . | .
SMILES | BJeLR lethal | 3CLpro inhibitor | PfHsp40 yeast | RN4220 kill | Sa ugtP lethal
CSC(=S)NN=Cc1ccccc1 | / | / | / | . | .
O=[N+]([O-])c1ccc(O)c(/C=N/Nc2nn[nH]n2)c1 | . | . | . | / | /
O=C(CCCN1C(=O)/C(=C/c2cccc(Br)c2)SC1=S)NCCCN1CCOCC1 | 76.6 | . | . | . | .
Cc1ccc(S(=O)(=O)N2[C@@H](c3ccc(C(C)(C)C)cc3)C(C(=O)O)=CC[C@H]2c2ccc(C(C)C)cc2)cc1 | / | / | . | 97 | 88
CCCCc1ccc(-n2c(Cc3cccs3)n[nH]c2=S)cc1 | . | . | 305 | . | .
O=C1c2ccccc2C(Nc2ccc3c(c2)OCCO3)N1c1ccccn1 (stereo unspecified) | . | . | . | . | .
Cc1ccc(Cl)cc1NS(=O)(=O)N1CCOCC1 | . | . | . | . | .
O=C(Oc1cccc(C(=S)N2CCOCC2)c1)c1ccc([N+](=O)[O-])cc1[N+](=O)[O-] | . | . | 44 | . | .
C/C(=N\N=C(/N)SC1CC(=O)N(c2ccccc2)C1=O)c1cccs1 (stereo unspecified) | . | . | . | / | /
Cc1ccc(S(=O)(=O)NCCC(=O)Nc2nccs2)cc1 | . | . | . | . | .
COc1cc(OC)c(C(=O)Nc2ccc(C(=O)c3ccccc3)cc2)cc1OC | . | . | 154 | . | .
CSc1nc2cc(Oc3cccc(Cl)c3Cl)c(Cl)cc2[nH]1 | . | . | ? | 99.8 | 97.2
CC(=O)N1c2ccc(S(=O)(=O)NCCC(=O)NCCc3cccc(C)c3)cc2CC1C (stereo unspecified) | . | . | 68 | . | .
CCN1C(=O)C(CC(=O)Nc2ccccc2Cl)N(NC(=O)c2cccc(F)c2)C1=S (stereo unspecified) | . | . | 121.9 | . | .
COC(=O)NN=Cc1cc(N=Nc2ccccc2Cl)ccc1O | / | / | / | . | .
COc1ccc(Cl)cc1C(=O)NNC(=S)NC(=O)c1cc(-c2ccc(Cl)cc2)nc2ccccc12 | . | . | . | 115 | .
O=C(NC1CCSc2ccccc21)c1cccc(Br)c1 (stereo unspecified) | . | . | 94 | . | .
O=C(N/N=C/c1cn(-c2ccccc2)nc1-c1cc2ccccc2o1)c1ccncc1 | . | . | 179.9 | / | /
CC(C)CN(C(=O)c1cccc(S(=O)(=O)N2CCN(Cc3ccccc3)CC2)c1)C1CCS(=O)(=O)C1 (stereo unspecified) | . | / | 346.9 | . | .
FC(F)(F)c1ccc2c(c1)N(CCCN1CCN(CCCl)CC1)c1ccccc1S2 | . | . | . | 100 | 101
Cc1ccc(/C(O)=C/C(=O)C(=O)NNC(=O)C(O)(c2ccccc2)c2ccccc2)cc1 | . | . | . | . | .
COc1ccc2c(c1)OC[C@H]1[C@H]2N2C(=O)c3cc(OC)c(OC)cc3NC(=O)[C@@]2(C)[C@H]1c1ccccc1 | / | / | 44 | / | /
COc1cc2c(cc1NC(=O)Nc1ccccc1)oc1ccccc12 | . | . | ? | . | 84.2
COc1ccc(OC)c(Nc2c3ccccc3nc3ccccc23)c1 | . | . | . | / | /
O=C(CSc1nnc(NC(=O)c2c(F)cccc2F)s1)Nc1ccccc1F | . | . | . | . | .
SMILES | BJeLR lethal | 3CLpro inhibitor | PfHsp40 yeast | RN4220 kill | Sa ugtP lethal
COc1cc2c(cc1OC)C(=O)N1C3c4cc(Cl)ccc4OCC3C(c3ccccc3)[C@]1(C)C(=O)N2 (stereo partly specified) | / | / | / | . | .
Clc1ccc(CN2CCC(Cc3ccccc3)CC2)cc1 | . | . | . | . | .
Nc1nc(N)nc(-c2ccc(Oc3ccccc3)cc2)n1 | . | . | . | . | .
COc1ccc2c(c1)C1C=CCC1C(c1cc3c(cc1Br)OCO3)N2 (stereo unspecified) | . | . | 68 | . | .
C=CS(=O)(=O)c1sc(Cl)c(N2CCOCC2)c1[N+](=O)[O-] | . | . | 481.9 | . | .
CCOc1ccc2nc(N3C(=O)/C(=C/c4ccccc4)NC3=S)sc2c1 | . | . | . | . | 93.7
CCN(CC)S(=O)(=O)c1ccc(-c2nnc(SCc3nnc(-c4ccc(C)cc4)o3)o2)cc1 | . | . | . | . | .
Cc1ccccc1OCc1n(CC(=O)OC2CC(C)CCC2C(C)C)c2ccccc2[n+]1C (stereo unspecified) | . | . | . | 100 | 101
O=C(NN=Cc1c[nH]c2ccccc12)c1cc(-c2ccc(-c3ccccc3)cc2)n[nH]1 | / | / | / | 87 | .
O=C(O)CCC(=O)Nc1nnc(C(F)(F)F)s1 | / | . | . | . | .
O=C(O)c1ccccc1N1C(=O)C2C3CCC(C3)C2C1=O (stereo unspecified) | . | . | . | . | .
